# Laboratory results taken from the supplement of paper PMC10849652.
# Of roughly 7,900 targets only a part is listed; those with a hit were picked by preference. About 0.6% of all pairs of compound and target were hits. A number with no mark means an inactive call.
# How the values were obtained:
# Experiment in all cases: log2 fold change, soluble protein after heating vs DMSO (PISA); higher = thermal stabilisation; K562 cells, 10 uM, 30 min; active = over 0.2 and 3.5 SD of the protein, either way, in both replicates (recomputed)
# [1] = compound: C#Cc1cccc(Nc2ncnc3cc(OCCOC)c(OCCOC)cc23)c1 [erlotinib]
# In short: (§1)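 K562 cells at 2×10^6 cells/mL were given 10 μM compound for 30 min. Aliquots then went through 3 min of heating across 48°C-58°C, were pooled, and were extracted in PBS with 0.5% NP-40 at 4°C, and the supernatant after 21,000xg for 90 min was quantified by TMTpro 16plex LC-MS/MS with channel sums equalised. Thermal stability relative to control samples, from duplicates, is given as log2 fold change.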
# [2] = compound: C/C(=N\NC(=O)C1=CC(=CC=C1)S(=O)(=O)N2CCOCC2)/C3=C(C=CC(=C3)Cl)O
# In short: as §1
# [3] = compound: C1=CC(=C(C=C1Cl)C2=NC3=NC=CN=C3C(=N2)NC4=CC=NC=C4)F
# In short: as §1
# [4] = compound: C1=CC(=CC=C1C2=NC3=C(N2)C=C(C=C3)C(=O)N)OC4=CC=C(C=C4)Cl
# In short: as §1
# [5] = compound: C1=CC2=C(C=CC(=C2)/C=C\3/C(=O)NC(=NCC4=CC=CS4)S3)N=C1
# In short: as §1
# [6] = compound: C1=CC2=NC=CN=C2C=C1/C=C/3\C(=O)NC(=O)S3
# In short: as §1
# [7] = compound: C1=CC=C(C=C1)C2=NC(=C(N2)C3=CC=NC=C3)C4=CC(=C(C=C4)Cl)O
# In short: as §1
# [8] = compound: C1=CC=C2C(=C1)C3=NNC4=CC=CC(=C43)C2=O
# In short: as §1
# [9] = compound: C1CCN(C1)C(=O)NC2=CC=CC(=C2)NC3=NC=C(C(=N3)NCCC4=CN=CN4)Br
# In short: as §1
# [10] = compound: C1CN(CCC1(CC2=CC=C(C=C2)Cl)N)C3=NC=NC4=C3C=CN4
# In short: as §1
# [11] = compound: C1COCCN1CCN2C3=CC=CC=C3N=C2NC(=O)C4=CC(=CC=C4)[N+](=O)[O-] [IRAK-1-4 Inhibitor I]
# In short: as §1
# [12] = compound: C=CC(=O)N1CCC[C@@H](n2nc(-c3ccc(Oc4ccccc4)cc3)c3c(N)ncnc32)C1 [ibrutinib]
# In short: as §1
# [13] = compound: CC(=O)c1cnc2ccc(-c3cc(Cl)c(O)c(Cl)c3)nc2c1N[C@H]1CC[C@H](CN(C)C)CC1
# In short: as §1
# [14] = compound: CC(C)(C)Cn1c(N)nc2ccc(-c3[nH]c(C(C)(C)C)nc3-c3ccc(F)cc3)nc21 [ralimetinib]
# In short: as §1
# [15] = compound: CC(C)(O)CC(=O)NCCn1ccc2ncnc(Nc3ccc(Oc4cccc(C(F)(F)F)c4)c(Cl)c3)c21
# In short: as §1
# [16] = compound: CC(C)C1=C2N=C(C=C(N2N=C1)NCC3=CC=CC=C3)NCCCCCCN
# In short: as §1
# [17] = compound: CC(C)C[C@@H](C=O)NC(=O)[C@H](CC(C)C)NC(=O)[C@H](CC(C)C)NC(=O)OCc1ccccc1
# In short: as §1
# [18] = compound: CC(C)N(C[C@H]1O[C@@H](n2cnc3c(N)ncnc32)[C@H](O)[C@@H]1O)[C@H]1C[C@@H](CCc2nc3cc(C(C)(C)C)ccc3[nH]2)C1 [pinometostat]
# In short: as §1
# [19] = compound: CC1=C(C(CC(=O)N1)C2=CC=C(C=C2)C(F)(F)F)C(=O)NC3=C(C=C4C(=C3)C=NN4)F
# In short: as §1
# [20] = compound: CC1=C(C2=C(C=C1)C(=O)C3=CC=CC=C3N2CCCN)C
# In short: as §1
# Sequence of UniProt P67870 (P67870 whole entry, looked up): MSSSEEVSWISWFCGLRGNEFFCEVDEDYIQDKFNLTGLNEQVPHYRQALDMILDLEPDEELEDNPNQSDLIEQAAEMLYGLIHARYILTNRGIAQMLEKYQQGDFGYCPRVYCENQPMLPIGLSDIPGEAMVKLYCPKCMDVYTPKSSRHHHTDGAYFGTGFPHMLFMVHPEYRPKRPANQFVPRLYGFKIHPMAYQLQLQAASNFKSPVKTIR
# Sequence of UniProt Q8N684 (Q8N684 whole entry, looked up): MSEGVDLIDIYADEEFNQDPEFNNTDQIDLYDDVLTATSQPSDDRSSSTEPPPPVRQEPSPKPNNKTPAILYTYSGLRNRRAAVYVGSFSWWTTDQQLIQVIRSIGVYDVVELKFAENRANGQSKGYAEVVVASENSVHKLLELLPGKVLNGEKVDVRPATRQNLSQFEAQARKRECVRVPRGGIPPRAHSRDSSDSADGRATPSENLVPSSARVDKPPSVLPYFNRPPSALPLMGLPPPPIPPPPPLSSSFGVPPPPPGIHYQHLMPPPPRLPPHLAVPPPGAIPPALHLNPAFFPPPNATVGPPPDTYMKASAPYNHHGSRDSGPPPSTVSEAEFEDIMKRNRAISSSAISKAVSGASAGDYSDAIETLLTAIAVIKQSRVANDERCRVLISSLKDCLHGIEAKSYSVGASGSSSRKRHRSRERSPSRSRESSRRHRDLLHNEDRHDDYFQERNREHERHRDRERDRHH
# Sequence of UniProt O00748 (O00748 whole entry, looked up): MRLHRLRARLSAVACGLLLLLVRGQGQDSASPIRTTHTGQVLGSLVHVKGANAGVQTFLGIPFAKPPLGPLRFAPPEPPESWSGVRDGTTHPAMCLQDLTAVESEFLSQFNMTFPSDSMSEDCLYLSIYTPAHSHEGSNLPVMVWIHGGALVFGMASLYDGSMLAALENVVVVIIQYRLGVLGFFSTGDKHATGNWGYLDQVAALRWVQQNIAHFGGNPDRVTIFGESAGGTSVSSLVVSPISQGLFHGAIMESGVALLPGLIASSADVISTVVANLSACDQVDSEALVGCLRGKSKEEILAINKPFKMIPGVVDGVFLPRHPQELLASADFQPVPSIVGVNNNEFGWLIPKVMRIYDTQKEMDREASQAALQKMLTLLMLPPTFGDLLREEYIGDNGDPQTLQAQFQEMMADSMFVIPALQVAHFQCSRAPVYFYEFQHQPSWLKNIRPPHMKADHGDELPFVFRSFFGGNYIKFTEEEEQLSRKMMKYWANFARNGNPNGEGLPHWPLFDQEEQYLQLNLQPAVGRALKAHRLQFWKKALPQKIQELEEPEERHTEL
# Sequence of UniProt P05937 (P05937 whole entry, looked up): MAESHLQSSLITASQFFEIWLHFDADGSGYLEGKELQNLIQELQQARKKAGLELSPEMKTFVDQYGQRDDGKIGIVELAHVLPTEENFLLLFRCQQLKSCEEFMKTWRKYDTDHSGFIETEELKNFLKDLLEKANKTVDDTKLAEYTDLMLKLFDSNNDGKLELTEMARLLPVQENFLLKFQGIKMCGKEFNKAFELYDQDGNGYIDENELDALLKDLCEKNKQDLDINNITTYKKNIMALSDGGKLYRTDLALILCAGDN
# Sequence of UniProt O75208 (O75208 whole entry, looked up): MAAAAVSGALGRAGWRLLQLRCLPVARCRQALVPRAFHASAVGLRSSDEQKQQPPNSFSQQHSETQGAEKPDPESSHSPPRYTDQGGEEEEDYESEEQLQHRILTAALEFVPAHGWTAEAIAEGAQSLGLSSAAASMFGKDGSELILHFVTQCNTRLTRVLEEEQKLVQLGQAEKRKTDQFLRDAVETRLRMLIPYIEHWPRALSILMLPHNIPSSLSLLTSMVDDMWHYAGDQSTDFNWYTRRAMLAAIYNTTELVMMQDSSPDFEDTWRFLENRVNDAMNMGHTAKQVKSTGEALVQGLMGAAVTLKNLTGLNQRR
# Sequence of UniProt P21127 (P21127 whole entry, looked up): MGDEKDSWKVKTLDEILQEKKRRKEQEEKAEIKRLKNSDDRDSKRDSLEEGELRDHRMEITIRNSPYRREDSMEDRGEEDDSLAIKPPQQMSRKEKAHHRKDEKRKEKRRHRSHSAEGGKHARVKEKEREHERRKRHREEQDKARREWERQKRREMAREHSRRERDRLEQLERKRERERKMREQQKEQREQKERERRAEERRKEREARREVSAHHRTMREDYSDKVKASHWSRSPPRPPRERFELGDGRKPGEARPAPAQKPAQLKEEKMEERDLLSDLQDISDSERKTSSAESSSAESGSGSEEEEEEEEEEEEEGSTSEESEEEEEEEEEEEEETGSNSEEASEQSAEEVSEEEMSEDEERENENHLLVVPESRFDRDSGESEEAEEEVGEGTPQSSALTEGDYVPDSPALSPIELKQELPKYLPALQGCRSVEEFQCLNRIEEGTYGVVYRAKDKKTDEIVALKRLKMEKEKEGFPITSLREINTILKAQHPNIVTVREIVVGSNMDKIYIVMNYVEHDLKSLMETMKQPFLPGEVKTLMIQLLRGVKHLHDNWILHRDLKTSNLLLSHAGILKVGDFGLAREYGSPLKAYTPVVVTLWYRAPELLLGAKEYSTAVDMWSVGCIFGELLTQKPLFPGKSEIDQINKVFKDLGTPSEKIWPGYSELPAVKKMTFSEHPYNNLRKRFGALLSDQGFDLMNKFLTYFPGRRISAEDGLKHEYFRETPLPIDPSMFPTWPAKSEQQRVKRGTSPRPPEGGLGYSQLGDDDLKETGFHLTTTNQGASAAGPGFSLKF
# Sequence of UniProt A5YKK6 (A5YKK6 whole entry, looked up): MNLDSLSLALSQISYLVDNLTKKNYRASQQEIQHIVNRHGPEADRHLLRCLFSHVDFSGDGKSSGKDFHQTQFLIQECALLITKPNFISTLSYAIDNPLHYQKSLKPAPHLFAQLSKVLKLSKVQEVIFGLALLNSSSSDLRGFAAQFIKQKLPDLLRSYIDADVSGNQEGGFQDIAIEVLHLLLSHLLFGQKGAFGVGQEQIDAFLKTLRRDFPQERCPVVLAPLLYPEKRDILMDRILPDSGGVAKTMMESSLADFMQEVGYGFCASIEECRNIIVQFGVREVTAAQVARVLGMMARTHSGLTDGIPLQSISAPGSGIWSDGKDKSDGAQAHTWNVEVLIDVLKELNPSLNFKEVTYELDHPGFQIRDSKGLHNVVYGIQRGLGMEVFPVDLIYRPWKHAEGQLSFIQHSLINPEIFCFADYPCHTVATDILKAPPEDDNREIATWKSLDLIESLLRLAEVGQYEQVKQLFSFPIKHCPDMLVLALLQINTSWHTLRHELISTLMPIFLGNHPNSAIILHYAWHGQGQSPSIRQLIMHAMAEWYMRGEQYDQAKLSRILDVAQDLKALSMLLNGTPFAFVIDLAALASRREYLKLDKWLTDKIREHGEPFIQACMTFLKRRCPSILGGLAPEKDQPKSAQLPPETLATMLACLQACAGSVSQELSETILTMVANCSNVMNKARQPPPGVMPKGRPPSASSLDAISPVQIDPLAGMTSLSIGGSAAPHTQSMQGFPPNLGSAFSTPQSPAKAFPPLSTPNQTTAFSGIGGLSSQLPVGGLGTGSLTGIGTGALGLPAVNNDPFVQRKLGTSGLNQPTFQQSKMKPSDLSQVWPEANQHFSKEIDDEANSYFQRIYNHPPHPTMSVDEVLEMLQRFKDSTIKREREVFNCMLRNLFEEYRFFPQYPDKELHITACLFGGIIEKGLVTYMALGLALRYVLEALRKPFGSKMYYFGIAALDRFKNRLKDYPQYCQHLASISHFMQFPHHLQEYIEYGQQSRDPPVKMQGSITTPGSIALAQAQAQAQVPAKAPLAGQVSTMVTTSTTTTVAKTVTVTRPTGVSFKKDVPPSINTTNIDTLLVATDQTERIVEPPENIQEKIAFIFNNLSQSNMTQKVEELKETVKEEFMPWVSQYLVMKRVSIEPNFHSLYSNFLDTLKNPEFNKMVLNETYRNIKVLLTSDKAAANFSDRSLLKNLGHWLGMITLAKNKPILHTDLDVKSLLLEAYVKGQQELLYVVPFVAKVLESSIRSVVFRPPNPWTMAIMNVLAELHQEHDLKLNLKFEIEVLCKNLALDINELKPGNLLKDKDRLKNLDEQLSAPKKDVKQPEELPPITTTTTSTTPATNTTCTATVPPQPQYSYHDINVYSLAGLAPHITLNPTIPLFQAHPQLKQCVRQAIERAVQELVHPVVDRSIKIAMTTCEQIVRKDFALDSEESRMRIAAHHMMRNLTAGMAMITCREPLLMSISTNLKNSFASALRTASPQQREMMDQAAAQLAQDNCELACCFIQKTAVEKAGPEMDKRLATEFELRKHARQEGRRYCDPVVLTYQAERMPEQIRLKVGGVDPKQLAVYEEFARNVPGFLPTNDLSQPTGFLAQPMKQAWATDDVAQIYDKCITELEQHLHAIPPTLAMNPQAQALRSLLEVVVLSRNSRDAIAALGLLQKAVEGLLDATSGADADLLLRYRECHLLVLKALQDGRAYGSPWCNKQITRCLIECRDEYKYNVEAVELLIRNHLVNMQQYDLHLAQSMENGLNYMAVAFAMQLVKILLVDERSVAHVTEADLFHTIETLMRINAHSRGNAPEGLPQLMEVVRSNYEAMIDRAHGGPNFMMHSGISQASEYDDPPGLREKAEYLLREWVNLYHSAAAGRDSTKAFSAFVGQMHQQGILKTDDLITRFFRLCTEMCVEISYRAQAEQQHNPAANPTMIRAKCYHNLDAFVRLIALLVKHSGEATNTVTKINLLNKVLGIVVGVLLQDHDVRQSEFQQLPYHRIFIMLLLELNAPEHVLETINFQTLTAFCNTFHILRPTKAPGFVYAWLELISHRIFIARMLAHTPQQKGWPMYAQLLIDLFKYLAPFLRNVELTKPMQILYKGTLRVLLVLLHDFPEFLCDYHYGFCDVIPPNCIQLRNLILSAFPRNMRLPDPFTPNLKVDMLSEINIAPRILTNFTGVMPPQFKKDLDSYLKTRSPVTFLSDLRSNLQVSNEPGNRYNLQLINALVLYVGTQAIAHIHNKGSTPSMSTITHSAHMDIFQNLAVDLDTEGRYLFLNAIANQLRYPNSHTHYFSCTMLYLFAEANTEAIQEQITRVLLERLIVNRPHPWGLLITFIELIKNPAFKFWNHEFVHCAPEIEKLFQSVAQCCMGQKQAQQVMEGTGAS
Target,log2 fold change [1],log2 fold change [2],log2 fold change [3],log2 fold change [4],log2 fold change [5],log2 fold change [6],log2 fold change [7],log2 fold change [8],log2 fold change [9],log2 fold change [10],log2 fold change [11],log2 fold change [12],log2 fold change [13],log2 fold change [14],log2 fold change [15],log2 fold change [16],log2 fold change [17],log2 fold change [18],log2 fold change [19],log2 fold change [20]
CBR1 (UniProt P16152),0.011,0.066,0.115,0.008,-0.009,0.028,0.186,-0.038,-0.027,0.057,0.023,0.009,0.031,0.097,-0.007,0.061,-0.088,-0.035,-0.009,0.028
CSNK2B (UniProt P67870),-0.021,-0.024,-0.017,-0.007,0.123,0.324 (active),0.031,0.084,-0.031,-0.023,-0.003,-0.014,0.266 (active),-0.006,-0.021,-0.087,-0.003,0.044,0.022,0.096
CRYM-AS1 (UniProt A6NIL9),0.13,-0.214,0.027,0.23,0.089,-0.725,0.024,0.073,-0.27,0.108,0.13,0.172,-0.017,-0.063,-0.108,-0.088,0.168,0.054,0.038,-0.099
CCNB1 (UniProt P14635),0.012,0.013,0.03,0.044,0.013,0.006,-0.016,0.002,-0.011,-0.018,0.035,-0.024,-0.221 (active),-0.016,-0.005,-0.014,0.006,-0.018,-0.007,0.007
CDK11B (UniProt P21127),0.044,0.006,-0.139,0.063,0.035,-0.033,-0.042,-0.049,-0.033,-0.058,-0.151,-0.026,2.34 (active),0.04,-0.006,-0.116,0.076,-0.11,-0.009,-0.366 (active)
CRTC2 (UniProt Q53ET0),0.194,0.151,0.039,0.035,0.093,0.073,-0.129,-0.14,-0.233,0.08,-0.024,-0.048,-0.151,0,-0.053,-0.058,-0.032,0.01,0.113,0.101
CHD3 isoform 3 (UniProt Q12873),-0.052,0.148,0.005,-0.062,0,0.034,0.388,-0.123,-0.125,-0.093,-0.052,-0.1,-0.284,0.36,-0.075,-0.319,0.186,0.071,0.125,-0.009
CES2 isoform 4 (UniProt O00748),-0.05,-0.16,-0.264,-0.008,-0.06,-0.011,0.139,0.083,0.061,-0.087,-0.005,0.077,0.038,0.006,0.012,0.045,0.06,-0.02,-0.128,0
CALB1 (UniProt P05937),-0.011,-0.001,0.067,0.032,-0.033,0.055,-0.01,0.027,0.019,-0.026,0.016,-0.033,0.017,-0.078,-0.052,-0.245 (active),-0.017,-0.043,0.055,-0.148
CSTF2 (UniProt P33240),0.032,-0.002,-0.011,0.017,0.017,0.051,-0.076,0.023,0.033,-0.061,0.011,0.008,0.057,-0.006,0.025,0.093,-0.006,-0.008,0,0.169
COQ9 (UniProt O75208),0.035,0.082,0.006,0.016,0.034,0.056,0.012,0.008,-0.018,-0.001,0.005,0.03,-0.007,-0.055,0.085,-0.092,-0.024,-0.062,0.019,0.043
CNOT1 (UniProt A5YKK6),0.013,0.102,-0.003,-0.007,0.035,0.001,0.014,-0.004,-0.009,-0.008,-0.07,-0.024,-0.029,0.028,-0.063,-0.101,0.039,0.027,0.009,0.063
CEMIP2 (UniProt Q9UHN6),0.076,0.018,-0.042,0.001,0.087,0.029,-0.071,-0.066,0.084,0.041,0,0.096,-0.045,-0.023,-0.026,0.122,0.11,-0.035,-0.211,0.057
CPSF7 isoform 3 (UniProt Q8N684),-0.035,0.054,-0.015,0.041,-0.001,0.005,0.01,-0.005,-0.035,-0.016,-0.037,0,-0.242 (active),0.003,-0.002,0.02,-0.045,-0.028,-0.016,0.236 (active)
CCNK isoform 4 (UniProt O75909),0.079,0.006,-0.138,-0.016,-0.126,-0.013,-0.068,-0.077,0.047,-0.126,-0.143,0.02,-0.058,0.031,-0.007,-0.008,0.045,0.15,-0.046,-0.047
CNTN4 (UniProt Q8IWV2),0.284,-0.641 (active),0.012,0.018,0.179,-0.095,0.05,0.097,-0.097,0.194,0.049,0.023,0.065,0.025,-0.108,0.195,0.044,-0.027,-0.014,0.137
